{"source": "PubChem BioAssay (NCATS)", "note": "Where “and” joins values, the source holds several entries; their conditions need not be identical. Equal entries are not always repeated. Values without a mark were called inactive. Records with an inconclusive call do not appear. Calls of active or inactive are those of the source. Unless noted, the call rests on the fitted dose curve; in most records, active means well fitted curve in the direction sought with a large enough effect; inconclusive means small, poorly fitted or top-dose-only effect, or another doubt; inactive means no such curve, though single readings can be large; an effect the other way counts as inactive or inconclusive.", "data": [{"tested_on": "not listed separately", "assay": "qHTS assay for small molecule agonists of the antioxidant response element (ARE) signaling pathway measured by Nrf2-dependant transcriptional activity - cell viability counter screen (AID 720653; active means well fitted curve in the direction sought with a large enough effect in the repeat runs; an effect the other way counts as inactive or inconclusive; further: on the % scale 0 is the no-effect control and ±100 the full control effect)", "conditions": "ARE-bla HepG2 viability, CellTiter-Glo ATP luminescence, 16 h; stronger effect = lower value", "in_short": "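ARE-bla HepG2 cells (2,000/well) rested 5 hrs at 37C/5% CO2, then exposed to compounds in DMSO for 16 hrs. Viability was read in the same wells as intracellular ATP by luminescence, 30 min at room temperature after reagent addition.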", "values": [{"compound": "CCCCOC(=O)CC(CC(=O)OCCCC)(OC(C)=O)C(=O)OCCCC", "max response": "-1.72%"}, {"compound": "CCCCCCCC/C=C\\CCCCCCCCN", "max response": "3.81%"}, {"compound": "CC1(COc2ccc(CC3SC(=O)NC3=O)cc2)CCCCC1", "note": "(stereo not given)", "max response": "-9.6%"}, {"compound": "C=C[C@@]1(C)CC(=O)[C@]2(O)[C@@]3(C)[C@@H](O)CCC(C)(C)[C@@H]3[C@H](O)[C@H](OC(C)=O)[C@@]2(C)O1", "max response": "4.11%"}, {"compound": "CCCCCCCCOc1ccc(C(=O)c2ccccc2)c(O)c1", "max response": "-12.5%"}, {"compound": "C/C=C/c1ccc(O)c(OC)c1", "max response": "-8.93% and -1.72%"}, {"compound": "CC(C)(C)CC(C)(C)c1ccc(O)c(-n2nc3ccccc3n2)c1", "max response": "4.4%"}, {"compound": "CCCCCCCCCCCCCCCC(=O)O", "max response": "-12.5%"}, {"compound": "CCOc1ccc(NC(C)=O)cc1", "max response": "3.98% and -0.784%"}, {"compound": "COc1cc([C@H]2Oc3cc([C@H]4Oc5cc(O)cc(O)c5C(=O)[C@@H]4O)ccc3O[C@@H]2CO)ccc1O", "max response": "-21.7%"}, {"compound": "OC[C@H]1O[C@@H]2O[C@H]3[C@H](O)[C@@H](O)[C@@H](O[C@H]4[C@H](O)[C@@H](O)[C@@H](O[C@H]5[C@H](O)[C@@H](O)[C@@H](O[C@H]6[C@H](O)[C@@H](O)[C@@H](O[C@H]7[C@H](O)[C@@H](O)[C@@H](O[C@H]8[C@H](O)[C@@H](O)[C@@H](O[C@H]1[C@H](O)[C@H]2O)O[C@@H]8CO)O[C@@H]7CO)O[C@@H]6CO)O[C@@H]5CO)O[C@@H]4CO)O[C@@H]3CO", "max response": "-6.08%"}, {"compound": "CC1(C)OC[C@@H]2O[C@@]3(C(=O)O)OC(C)(C)O[C@H]3[C@@H]2O1", "max response": "-0.898%"}, {"compound": "CN(C)C(=O)Nc1ccc(Cl)c(Cl)c1", "max response": "12.2%"}, {"compound": "CCCCCCCCCCCCCC(=O)OC(C)C", "max response": "-11.9%"}, {"compound": "C#C[C@]1(O)CC[C@H]2[C@@H]3CCC4=Cc5oncc5C[C@]4(C)[C@H]3CC[C@@]21C", "max response": "1.42%"}, {"compound": "O=C(O)c1ccc(S(=O)(=O)N(Cl)Cl)cc1", "max response": "7.82%"}, {"compound": "C=C[C@H]1CN2CC[C@H]1C[C@@H]2[C@@H](O)c1ccnc2ccc(OC)cc12", "max response": "21.8%"}, {"compound": "CCCCCCCCCCCCCCCCO", "max response": "-4.14%"}, {"compound": "NC(=O)c1ccccc1O", "max response": "-0.33%"}, {"compound": "COc1ccc(C(=O)c2ccccc2)c(O)c1", "max response": "6% and -1.76%"}, {"compound": "CCCCC(CC)COC(=O)c1ccc(N(C)C)cc1", "note": "(stereo not given)", "max response": "0.308% and -6.35%"}, {"compound": "COc1ccc(C(Cl)=C(c2ccc(OC)cc2)c2ccc(OC)cc2)cc1", "max response": "-11.1%"}, {"compound": "CCOc1ccccc1C(N)=O", "max response": "5.3%"}, {"compound": "CCCN(CCC)S(=O)(=O)c1ccc(C(=O)O)cc1", "max response": "9.27% and -1.08%"}, {"compound": "NCCNc1cccc2ccccc12", "max response": "-8.07% and -42.5%"}]}, {"molecular_target": "T1, Hexokinase-4 (Homo sapiens) + Glucokinase regulatory protein (Homo sapiens) (UniProt P35557+Q14397)", "T1 sequence (P35557 whole entry, looked up)": "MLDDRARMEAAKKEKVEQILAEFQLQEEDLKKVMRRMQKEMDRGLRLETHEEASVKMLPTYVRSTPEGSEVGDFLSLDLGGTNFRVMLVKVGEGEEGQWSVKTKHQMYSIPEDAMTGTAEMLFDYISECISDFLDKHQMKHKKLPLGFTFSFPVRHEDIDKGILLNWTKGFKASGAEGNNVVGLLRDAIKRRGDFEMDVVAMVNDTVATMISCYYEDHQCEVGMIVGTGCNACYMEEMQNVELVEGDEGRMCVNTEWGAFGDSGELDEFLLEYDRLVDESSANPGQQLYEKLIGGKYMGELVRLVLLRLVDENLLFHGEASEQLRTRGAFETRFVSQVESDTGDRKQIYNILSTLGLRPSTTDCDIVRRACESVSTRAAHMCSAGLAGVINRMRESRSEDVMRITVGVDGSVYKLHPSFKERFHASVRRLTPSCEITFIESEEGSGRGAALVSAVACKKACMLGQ", "T1 sequence (Q14397 whole entry, looked up)": "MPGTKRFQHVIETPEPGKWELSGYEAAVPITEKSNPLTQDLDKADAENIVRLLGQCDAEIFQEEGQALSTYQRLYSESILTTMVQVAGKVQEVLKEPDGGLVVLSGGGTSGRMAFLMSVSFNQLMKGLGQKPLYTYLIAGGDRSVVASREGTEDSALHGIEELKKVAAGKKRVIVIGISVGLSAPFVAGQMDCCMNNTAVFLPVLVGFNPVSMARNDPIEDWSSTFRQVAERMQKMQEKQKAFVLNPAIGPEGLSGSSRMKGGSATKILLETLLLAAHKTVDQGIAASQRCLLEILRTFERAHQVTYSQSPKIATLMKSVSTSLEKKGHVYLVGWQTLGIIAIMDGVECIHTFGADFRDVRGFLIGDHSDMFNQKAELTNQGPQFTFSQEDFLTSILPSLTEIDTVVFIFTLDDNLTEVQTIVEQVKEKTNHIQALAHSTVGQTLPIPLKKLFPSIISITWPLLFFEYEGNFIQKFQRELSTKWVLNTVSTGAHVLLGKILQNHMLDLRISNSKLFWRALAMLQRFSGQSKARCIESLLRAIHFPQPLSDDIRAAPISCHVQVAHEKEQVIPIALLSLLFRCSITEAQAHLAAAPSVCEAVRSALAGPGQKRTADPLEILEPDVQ", "assay": "qHTS assay for inhibitors of recombinant human GCK-GKRP interaction: Diaphorase-coupled assay (AID 743205)", "conditions": "G6PDH/diaphorase resorufin fluorescence; series mostly up to 57.5 µM", "in_short": "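25 mM Hepes pH 7.6, 5 mM glucose, 0.4 mM ATP, 4 U/ml G6PDH; 10 nM each GST-GCK/FLAG-GKRP. Kinetic fluorescence read, 1/min × 30 min. Normalized: DMSO ± enzyme = max/min.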", "values": [{"compound": "CC(C)(C)NC[C@H](O)COc1nsnc1N1CCOCC1", "outcome": "inactive"}, {"compound": "CN=C(N)NCCC[C@H](N)C(=O)O", "outcome": "inactive"}, {"compound": "NC(N)=NCc1cccc(I)c1", "outcome": "inactive"}, {"compound": "CCOC(=O)[C@H](CCc1ccccc1)N[C@@H](C)C(=O)N1[C@H](C(=O)O)C[C@H]2CCCC[C@@H]21", "outcome": "inactive"}]}, {"molecular_target": "T1, Hexokinase-4 (Homo sapiens) + Glucokinase regulatory protein (Homo sapiens)", "assay": "qHTS assay for inhibitors of recombinant human GCK-GKRP interaction: ADP-Glo assay (AID 743206);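 further: plate controls were DMSO plus enzyme for no effect and no enzyme for full effect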", "conditions": "ADP-Glo luminescence, 60 min, 0% = vehicle-only wells with enzyme present; series mostly up to 76.9 µM", "in_short": "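GST-GCK and FLAG-GKRP (15 nM each in the dispensed mix, with 2 uM S6P) react with 0.4 mM ATP and 5 mM glucose (final) in Hepes pH 7.6 for 60 min at room temperature. ADP is measured by ADP-Glo luminescence.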", "values": [{"compound": "CC(C)(C)NC[C@H](O)COc1nsnc1N1CCOCC1", "outcome": "inactive"}, {"compound": "CN=C(N)NCCC[C@H](N)C(=O)O", "outcome": "inactive"}, {"compound": "NC(N)=NCc1cccc(I)c1", "outcome": "inactive"}, {"compound": "CCOC(=O)[C@H](CCc1ccccc1)N[C@@H](C)C(=O)N1[C@H](C(=O)O)C[C@H]2CCCC[C@@H]21", "outcome": "inactive"}]}, {"molecular_target": "T1, Hexokinase-4 (Homo sapiens) + Glucokinase regulatory protein (Homo sapiens)", "assay": "qHTS assay for inhibitors of recombinant human GCK-GKRP interaction: HTRF assay (AID 743207);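 further: 0% = DMSO with GCK present and -100% = DMSO wells lacking GCK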", "conditions": "recombinant GCK-GKRP HTRF binding, 60 min, with sorbitol-6-phosphate; series mostly up to 57.5 µM", "source_text": "Glucokinase (GCK) is a glucose sensor in hepatocytes and pancreatic beta-cells. Hepatic GCK is regulated by glucokinase regulatory protein (GKRP), which is predominantly localized to the liver. GKRP binds to GCK inhibiting its activity in the fasting state while in the presence of glucose the GKRP is displaced. There is an additional layer of regulation by fructose 1-phosphate and fructose 6-phosphate, which inhibit and enhance the GCK-GKRP interaction, respectively. GCK plays a role in glucose homeostasis and there is an interest in the development of strategies to activate GCK to lower blood glucose levels in type 2 diabetes. To date the majority of effort has focused on direct activation of GCK and the assays developed herein look to activate GCK by inhibiting its binding to GKRP. A compound that inhibits the interaction of GCK with GKRP could be important for the treatment of diabetes and can also be used as a tool compound to further elucidate GCK-GKRP biology. To that end, we have developed an HTS biochemical assay using HTRF technology for to interrogate the GCK-GKRP interaction. This assay was screened against a small compound library to look for modulators of activity.\n3 uL of 5 nM GST-GCK and 5 nM FLAG-GKRP proteins with 2 uM S6P (columns 1-2, 4-48; Millipore, Billerica, MA) are dispensed into Greiner, white solid-bottom 1536-well assay plates; columns 3 receive buffer without GCK as a control for maximum inhibition. Buffer contains 2 mM MgCl2, 25 mM KCl, 25 mM Hepes, 1 mM DTT, 0.1% Tween 20 and 0.025% BSA and the pH was adjusted to 7.1. Compounds (23 nL) are then transferred via Kalypsys pin tool equipped with 1536-pin array (10 nL slotted pins, V&P Scientific, San Diego, CA). The library compounds are in columns 5-48 and columns 1-4 serve as controls with DMSO in columns 1 and 3 and 26 mM 1:1.5 fold serial of gluckokinase activator (GKA-EMD) in column 2 and 26 mM of the glucokinase activator (GKA-EMD) in column 4. Following addition of compound, 1 uL of detection antibodies (anti-Flag XL 665 and anti-GST K in reconstitution buffer from Cisbio, Bedford, MA; 0.7 ng/well and 0.0945 ng/well, respectively) is added, and the mixture is allowed to equilibrate for 60 minutes at room temperature. Data are normalized to DMSO-treated control columns with (maximum signal) and without (minimum signal) enzyme. Plates were read on an Envision plate reader (PerkinElmer, Shelton, CT, USA) with excitation at 320 nm and dual-wavelength detection at the Fret donor wavelength (615 nm) and the FRET acceptor wavelength (665 nm).", "values": [{"compound": "CC(C)(C)NC[C@H](O)COc1nsnc1N1CCOCC1", "outcome": "inactive"}, {"compound": "CN=C(N)NCCC[C@H](N)C(=O)O", "outcome": "inactive"}, {"compound": "NC(N)=NCc1cccc(I)c1", "outcome": "inactive"}, {"compound": "CCOC(=O)[C@H](CCc1ccccc1)N[C@@H](C)C(=O)N1[C@H](C(=O)O)C[C@H]2CCCC[C@@H]21", "outcome": "inactive"}]}, {"tested_on": "not listed separately", "assay": "qHTS Assay for Identifying Gametocytocidal Compounds (AID 743244);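 further: on the % scale 0 is the no-effect control and ±100 the full control effect; actives lower the fluorescent signal which means gametocytes are killed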", "conditions": "P. falciparum 3D7 stage III-V gametocytes, alamarBlue, 72 h; max response: stronger effect = lower value", "in_short": "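Stage III–V gametocytes of P. falciparum 3D7 were seeded at 20,000 cells/well onto pre-dispensed compounds. After 72 h, 37 °C, 5% CO2, alamarBlue was added for another 24 h.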", "values": [{"compound": "CCCCOC(=O)CC(CC(=O)OCCCC)(OC(C)=O)C(=O)OCCCC", "max response": "2.63%"}, {"compound": "CCCCCCCC/C=C\\CCCCCCCCN", "max response": "-6.53%"}, {"compound": "CC(C)(C)NC[C@H](O)COc1nsnc1N1CCOCC1", "max response": "-3.64%"}, {"compound": "C=C[C@@]1(C)CC(=O)[C@]2(O)[C@@]3(C)[C@@H](O)CCC(C)(C)[C@@H]3[C@H](O)[C@H](OC(C)=O)[C@@]2(C)O1", "max response": "-8.6%"}, {"compound": "CCCCCCCCOc1ccc(C(=O)c2ccccc2)c(O)c1", "max response": "-5.25%"}, {"compound": "C/C=C/c1ccc(O)c(OC)c1", "max response": "26.3%"}, {"compound": "CC(C)(C)CC(C)(C)c1ccc(O)c(-n2nc3ccccc3n2)c1", "max response": "-5.06%"}, {"compound": "CNCCc1ccccn1", "max response": "-0.406%"}, {"compound": "CCCCCCCCCCCCCCCC(=O)O", "max response": "2.07%"}, {"compound": "CCOc1ccc(NC(C)=O)cc1", "max response": "18.5%"}, {"compound": "CN=C(N)NCCC[C@H](N)C(=O)O", "max response": "-7.79% and 5.96% and -18.7%"}, {"compound": "Cc1nc(-c2ccc(Cl)cc2)oc1COC(C)(C)C(=O)O", "max response": "-2.69%"}, {"compound": "COc1cc([C@H]2Oc3cc([C@H]4Oc5cc(O)cc(O)c5C(=O)[C@@H]4O)ccc3O[C@@H]2CO)ccc1O", "max response": "-1.37%"}, {"compound": "Oc1ccc(Cl)cc1Cc1cc(Cl)ccc1O", "max response": "0.972%"}, {"compound": "OC1C(O)C(O)C(O)C(O)C1O", "note": "(stereo not given)", "max response": "0.49%"}, {"compound": "OC[C@H]1O[C@@H]2O[C@H]3[C@H](O)[C@@H](O)[C@@H](O[C@H]4[C@H](O)[C@@H](O)[C@@H](O[C@H]5[C@H](O)[C@@H](O)[C@@H](O[C@H]6[C@H](O)[C@@H](O)[C@@H](O[C@H]7[C@H](O)[C@@H](O)[C@@H](O[C@H]8[C@H](O)[C@@H](O)[C@@H](O[C@H]1[C@H](O)[C@H]2O)O[C@@H]8CO)O[C@@H]7CO)O[C@@H]6CO)O[C@@H]5CO)O[C@@H]4CO)O[C@@H]3CO", "max response": "2.64%"}, {"compound": "NC(N)=NCc1cccc(I)c1", "max response": "10% and 7.9%"}, {"compound": "CN(C)C(=O)Nc1ccc(Cl)c(Cl)c1", "max response": "-3.3%"}, {"compound": "O=C(O)Cc1csc(-c2ccc(Cl)cc2)n1", "max response": "-4.61%"}, {"compound": "C#C[C@]1(O)CC[C@H]2[C@@H]3CCC4=Cc5oncc5C[C@]4(C)[C@H]3CC[C@@]21C", "max response": "-4.72%"}, {"compound": "O=C(O)c1ccc(S(=O)(=O)N(Cl)Cl)cc1", "max response": "-8.91%"}, {"compound": "OCc1ccccn1", "max response": "-7.21%"}, {"compound": "NC(=O)c1ccccc1O", "max response": "-5.71%"}, {"compound": "COc1ccc(C(=O)c2ccccc2)c(O)c1", "max response": "-10.7%"}, {"compound": "NCCNC(=O)c1ccc(Cl)cn1", "max response": "-2.71%"}, {"compound": "Oc1c(Cl)cc(Cl)c(Cl)c1Cc1c(O)c(Cl)cc(Cl)c1Cl", "max response": "14.7%"}, {"compound": "C[C@@]12C(=O)OC(=O)[C@]1(C)C1CCC2O1", "max response": "-5.31%"}, {"compound": "CCCCC(CC)COC(=O)c1ccc(N(C)C)cc1", "note": "(stereo not given)", "max response": "3.36%"}, {"compound": "COc1ccc(C(Cl)=C(c2ccc(OC)cc2)c2ccc(OC)cc2)cc1", "max response": "5.06%"}, {"compound": "CCOc1ccccc1C(N)=O", "max response": "14%"}, {"compound": "CCN1CCCC(OC(=O)C(c2ccccc2)c2ccccc2)C1", "note": "(stereo not given)", "max response": "-3.97%"}, {"compound": "CCCN(CCC)S(=O)(=O)c1ccc(C(=O)O)cc1", "max response": "12.9%"}, {"compound": "Cc1c(-c2ccccc2)oc2c(C(=O)OCCN3CCCCC3)cccc2c1=O", "max response": "3.61%"}]}]}
